# According to the supplement of paper PMC6411743:
# ± gives the standard deviation of the averaged measurements. The full data set covers some 5,400 targets. This sample favours those with the largest changes.
# Compound: Nc1nc2c(ncn2[C@@H]2O[C@H](COP(=O)(O)OP(=O)(O)OP(=O)(O)O)[C@@H](O)[C@H]2O)c(=O)[nH]1 [guanosine triphosphate]
# Experiment: NP40-soluble protein abundance relative to vehicle (solubility fold change) (ratio); higher = more soluble protein in presence of GTP
# Method in brief: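 Crude Jurkat lysate, prepared by Dounce homogenisation, was exposed to eight concentrations from 0.1 to 10 mM for 10 min at room temperature and then 3 min at 37 °C. Solubilisation used 0.8% NP40 with benzonase for 60 min at 4 °C, followed by ultracentrifugation and TMT labelling of the supernatant for LC-MS/MS. After vsn normalisation of intensities, each value is the fold change against the detergent-processed vehicle within each replicate, across three independent experiments.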
# Chain of UniProt Q9Y2S2 (Q9Y2S2 whole entry): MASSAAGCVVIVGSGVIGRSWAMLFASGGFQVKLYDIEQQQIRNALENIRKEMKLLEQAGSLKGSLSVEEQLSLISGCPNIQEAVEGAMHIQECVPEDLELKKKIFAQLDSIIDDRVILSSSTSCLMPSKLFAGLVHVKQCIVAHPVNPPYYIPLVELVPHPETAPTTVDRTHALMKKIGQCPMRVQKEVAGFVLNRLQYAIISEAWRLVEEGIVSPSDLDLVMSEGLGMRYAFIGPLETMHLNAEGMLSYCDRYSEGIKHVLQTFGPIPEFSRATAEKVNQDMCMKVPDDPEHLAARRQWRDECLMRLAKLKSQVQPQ
# Chain of UniProt Q9NVF7 (Q9NVF7 whole entry): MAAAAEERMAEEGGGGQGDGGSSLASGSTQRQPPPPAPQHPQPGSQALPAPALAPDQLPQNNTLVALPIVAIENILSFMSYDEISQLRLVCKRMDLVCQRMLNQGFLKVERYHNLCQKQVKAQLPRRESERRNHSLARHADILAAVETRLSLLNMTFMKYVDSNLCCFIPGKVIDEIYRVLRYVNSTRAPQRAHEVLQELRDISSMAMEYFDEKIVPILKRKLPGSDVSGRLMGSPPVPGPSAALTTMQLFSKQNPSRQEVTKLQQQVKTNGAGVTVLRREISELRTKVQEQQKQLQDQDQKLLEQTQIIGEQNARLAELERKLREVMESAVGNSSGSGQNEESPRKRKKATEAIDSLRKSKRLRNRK
# Chain of UniProt Q96HS1 (Q96HS1 whole entry): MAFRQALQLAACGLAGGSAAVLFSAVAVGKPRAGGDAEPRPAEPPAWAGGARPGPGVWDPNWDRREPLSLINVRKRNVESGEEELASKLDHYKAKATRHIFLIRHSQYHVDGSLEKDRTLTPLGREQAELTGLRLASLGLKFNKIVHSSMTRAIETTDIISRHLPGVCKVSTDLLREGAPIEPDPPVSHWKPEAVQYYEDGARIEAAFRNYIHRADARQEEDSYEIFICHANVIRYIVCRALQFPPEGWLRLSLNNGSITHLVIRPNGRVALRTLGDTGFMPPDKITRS
# Chain of UniProt Q9BTE7 (Q9BTE7 whole entry): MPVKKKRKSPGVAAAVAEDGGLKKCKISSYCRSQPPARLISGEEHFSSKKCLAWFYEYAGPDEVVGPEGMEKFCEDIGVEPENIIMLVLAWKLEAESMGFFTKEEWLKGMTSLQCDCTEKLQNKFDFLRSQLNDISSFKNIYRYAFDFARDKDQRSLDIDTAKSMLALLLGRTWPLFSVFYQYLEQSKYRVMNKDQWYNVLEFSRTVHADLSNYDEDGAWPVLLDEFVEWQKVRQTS
# Chain of UniProt Q9BW71 (Q9BW71 whole entry): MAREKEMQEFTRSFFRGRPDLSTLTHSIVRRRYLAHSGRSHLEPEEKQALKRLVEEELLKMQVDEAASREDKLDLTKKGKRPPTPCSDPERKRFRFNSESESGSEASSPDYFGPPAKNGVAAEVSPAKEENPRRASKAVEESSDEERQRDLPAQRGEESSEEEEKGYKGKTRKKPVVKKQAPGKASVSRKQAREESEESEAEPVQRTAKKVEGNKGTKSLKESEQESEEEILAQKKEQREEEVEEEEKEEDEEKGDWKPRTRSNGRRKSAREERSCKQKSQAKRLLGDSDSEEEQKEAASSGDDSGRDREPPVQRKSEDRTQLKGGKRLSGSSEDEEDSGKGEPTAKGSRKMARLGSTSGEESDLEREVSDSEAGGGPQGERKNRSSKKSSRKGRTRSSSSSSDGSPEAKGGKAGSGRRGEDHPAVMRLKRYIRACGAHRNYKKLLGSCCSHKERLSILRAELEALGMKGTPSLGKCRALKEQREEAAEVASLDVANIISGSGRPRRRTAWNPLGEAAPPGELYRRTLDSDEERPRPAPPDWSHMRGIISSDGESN
# Chain of UniProt Q9Y696 (Q9Y696 whole entry): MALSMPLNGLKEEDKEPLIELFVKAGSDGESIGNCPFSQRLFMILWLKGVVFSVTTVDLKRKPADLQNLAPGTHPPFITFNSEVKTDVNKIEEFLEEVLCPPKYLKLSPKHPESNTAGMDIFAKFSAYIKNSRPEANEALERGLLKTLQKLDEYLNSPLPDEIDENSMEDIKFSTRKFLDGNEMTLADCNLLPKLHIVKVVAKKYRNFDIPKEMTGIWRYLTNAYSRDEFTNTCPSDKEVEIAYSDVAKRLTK
# Chain of UniProt Q96PZ0 (Q96PZ0 whole entry): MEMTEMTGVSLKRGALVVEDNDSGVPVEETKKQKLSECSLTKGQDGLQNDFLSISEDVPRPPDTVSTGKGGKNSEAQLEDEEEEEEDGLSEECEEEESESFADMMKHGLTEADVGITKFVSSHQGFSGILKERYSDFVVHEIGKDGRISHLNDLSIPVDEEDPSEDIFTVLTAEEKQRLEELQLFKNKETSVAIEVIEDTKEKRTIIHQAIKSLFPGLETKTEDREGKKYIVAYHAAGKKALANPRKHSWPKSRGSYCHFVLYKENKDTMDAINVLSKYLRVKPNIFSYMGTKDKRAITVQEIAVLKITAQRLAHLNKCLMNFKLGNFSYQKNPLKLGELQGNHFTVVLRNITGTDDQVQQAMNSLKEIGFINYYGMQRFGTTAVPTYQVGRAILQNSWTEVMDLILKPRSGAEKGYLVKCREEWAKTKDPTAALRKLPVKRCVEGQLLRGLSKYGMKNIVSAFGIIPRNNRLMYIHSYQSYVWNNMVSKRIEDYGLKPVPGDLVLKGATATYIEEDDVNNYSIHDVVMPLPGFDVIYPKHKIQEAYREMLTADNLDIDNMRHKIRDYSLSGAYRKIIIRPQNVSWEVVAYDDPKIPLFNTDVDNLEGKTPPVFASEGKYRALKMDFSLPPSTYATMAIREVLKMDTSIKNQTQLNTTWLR
# Chain of UniProt Q9Y5K8 (Q9Y5K8 whole entry): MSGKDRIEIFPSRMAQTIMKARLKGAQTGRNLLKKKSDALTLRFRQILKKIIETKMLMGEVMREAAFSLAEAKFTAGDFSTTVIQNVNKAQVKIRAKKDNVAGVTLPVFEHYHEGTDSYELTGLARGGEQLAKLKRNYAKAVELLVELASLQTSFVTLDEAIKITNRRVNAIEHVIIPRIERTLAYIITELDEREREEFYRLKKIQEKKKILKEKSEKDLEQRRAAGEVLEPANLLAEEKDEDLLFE
# Chain of UniProt Q96LT9 (Q96LT9 whole entry): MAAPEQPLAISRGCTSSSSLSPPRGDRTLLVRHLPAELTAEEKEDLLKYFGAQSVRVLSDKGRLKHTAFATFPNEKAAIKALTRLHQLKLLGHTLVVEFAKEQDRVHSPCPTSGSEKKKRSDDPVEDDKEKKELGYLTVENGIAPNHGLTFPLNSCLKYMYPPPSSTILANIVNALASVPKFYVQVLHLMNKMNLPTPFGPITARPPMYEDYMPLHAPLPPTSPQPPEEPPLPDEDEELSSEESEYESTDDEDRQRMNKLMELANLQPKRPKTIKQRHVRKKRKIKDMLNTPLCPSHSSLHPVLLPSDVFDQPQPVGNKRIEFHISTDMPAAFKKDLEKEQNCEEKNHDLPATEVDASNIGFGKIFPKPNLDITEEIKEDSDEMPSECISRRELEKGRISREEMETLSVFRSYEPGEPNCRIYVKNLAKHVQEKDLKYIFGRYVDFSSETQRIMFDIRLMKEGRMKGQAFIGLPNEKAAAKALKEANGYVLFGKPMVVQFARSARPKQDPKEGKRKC
# Chain of UniProt Q9NRX1 (Q9NRX1 whole entry): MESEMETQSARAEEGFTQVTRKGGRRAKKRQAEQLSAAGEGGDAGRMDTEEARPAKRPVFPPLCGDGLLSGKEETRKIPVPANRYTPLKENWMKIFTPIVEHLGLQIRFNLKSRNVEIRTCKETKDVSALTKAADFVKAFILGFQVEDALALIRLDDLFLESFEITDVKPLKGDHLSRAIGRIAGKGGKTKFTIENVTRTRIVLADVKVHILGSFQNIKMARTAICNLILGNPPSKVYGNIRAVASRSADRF
# Chain of UniProt Q9H0A0 (Q9H0A0 whole entry): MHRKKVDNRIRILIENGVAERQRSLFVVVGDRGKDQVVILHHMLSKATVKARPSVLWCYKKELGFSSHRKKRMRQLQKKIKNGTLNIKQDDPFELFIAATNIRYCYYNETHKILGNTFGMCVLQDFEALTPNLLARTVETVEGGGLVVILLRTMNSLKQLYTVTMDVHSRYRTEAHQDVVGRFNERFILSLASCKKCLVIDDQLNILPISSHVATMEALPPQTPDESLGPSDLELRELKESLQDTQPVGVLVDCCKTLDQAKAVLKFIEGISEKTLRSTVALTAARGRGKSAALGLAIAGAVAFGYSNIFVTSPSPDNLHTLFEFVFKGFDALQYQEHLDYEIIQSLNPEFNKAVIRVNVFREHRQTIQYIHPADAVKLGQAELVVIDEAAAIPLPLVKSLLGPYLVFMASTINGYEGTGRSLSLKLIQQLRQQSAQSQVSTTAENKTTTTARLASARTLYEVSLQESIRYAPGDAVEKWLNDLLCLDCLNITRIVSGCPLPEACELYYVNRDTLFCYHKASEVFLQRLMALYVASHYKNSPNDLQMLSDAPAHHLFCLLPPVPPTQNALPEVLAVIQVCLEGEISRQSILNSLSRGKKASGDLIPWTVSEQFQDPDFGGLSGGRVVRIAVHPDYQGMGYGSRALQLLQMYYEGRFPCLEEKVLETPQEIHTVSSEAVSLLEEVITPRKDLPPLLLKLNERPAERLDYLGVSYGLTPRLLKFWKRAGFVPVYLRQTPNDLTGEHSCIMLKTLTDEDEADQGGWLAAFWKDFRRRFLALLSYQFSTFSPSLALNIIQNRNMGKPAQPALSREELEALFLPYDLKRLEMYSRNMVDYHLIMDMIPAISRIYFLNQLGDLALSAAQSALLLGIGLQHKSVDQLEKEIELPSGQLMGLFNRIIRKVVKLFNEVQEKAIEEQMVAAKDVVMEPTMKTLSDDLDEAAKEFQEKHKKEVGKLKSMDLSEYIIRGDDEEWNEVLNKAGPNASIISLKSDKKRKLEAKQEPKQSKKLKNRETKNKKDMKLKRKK
# Chain of UniProt Q9NY12 (Q9NY12 whole entry): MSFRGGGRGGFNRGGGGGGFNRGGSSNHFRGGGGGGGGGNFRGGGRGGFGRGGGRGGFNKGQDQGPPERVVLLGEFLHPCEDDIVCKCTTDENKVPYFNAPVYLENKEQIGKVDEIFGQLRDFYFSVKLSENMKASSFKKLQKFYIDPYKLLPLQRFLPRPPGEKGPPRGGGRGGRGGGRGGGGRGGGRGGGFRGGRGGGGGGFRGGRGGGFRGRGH
Target,NP40-soluble protein abundance (concentration: 0.1mM),NP40-soluble protein abundance (concentration: 0.5mM),NP40-soluble protein abundance (concentration: 1mM),NP40-soluble protein abundance (concentration: 2mM),NP40-soluble protein abundance (concentration: 4mM),NP40-soluble protein abundance (concentration: 6mM),NP40-soluble protein abundance (concentration: 8mM),NP40-soluble protein abundance (concentration: 10mM)
EXOSC4 (UniProt Q9NPD3),1.07 ± 0.061,0.988 ± 0.057,0.996 ± 0.015,0.994 ± 0.11,1.12 ± 0.023,1.12 ± 0.095,1.11 ± 0.089,1.16 ± 0.054
UniProt Q9Y2C4|Q9Y2C4-3|Q9Y2C4-4,1.2 ± 0.083,1.12 ± 0.049,1.11 ± 0.083,1.14 ± 0.088,1.08 ± 0.033,1.07 ± 0.081,1.01 ± 0.034,1.03 ± 0.044
UniProt Q96FJ2,0.875 ± 0.063,0.83 ± 0.033,1.07 ± 0.12,1.06 ± 0.081,1.18 ± 0.1,1.03 ± 0.11,1.05 ± 0.087,1.18 ± 0.17
UniProt Q9HD33|Q9HD33-2,1.01 ± 0.017,1.16 ± 0.087,1.34 ± 0.23,1.55 ± 0.39,1.7 ± 0.52,1.86 ± 0.49,2.03 ± 0.59,2.05 ± 0.64
PNO1 (UniProt Q9NRX1),1.04 ± 0.082,1.09 ± 0.17,1.14 ± 0.19,1.15 ± 0.28,1.09 ± 0.27,1.09 ± 0.3,1.15 ± 0.28,1.15 ± 0.32
UniProt Q93052|A0A087WZF1|C9JXK9,0.985 ± 0.047,0.946 ± 0.086,0.944 ± 0.072,0.906 ± 0.071,0.884 ± 0.063,0.896 ± 0.081,0.906 ± 0.083,0.901 ± 0.09
FBXO28 (UniProt Q9NVF7),1.09 ± 0.028,1.08 ± 0.13,1.28 ± 0.18,1.31 ± 0.099,1.39 ± 0.12,1.47 ± 0.12,1.42 ± 0.28,1.61 ± 0.25
DCUN1D5 (UniProt Q9BTE7),0.984 ± 0.048,0.929 ± 0.07,0.918 ± 0.076,0.916 ± 0.077,0.948 ± 0.027,0.883 ± 0.056,0.891 ± 0.069,0.883 ± 0.074
LEMD3 (UniProt Q9Y2U8),0.989 ± 0.049,1 ± 0.038,1.01 ± 0.037,1.01 ± 0.048,0.999 ± 0.036,0.985 ± 0.033,1.01 ± 0.049,0.985 ± 0.027
HIRIP3 (UniProt Q9BW71),0.932 ± 0.071,0.925 ± 0.089,1.01 ± 0.1,0.983 ± 0.15,1.04 ± 0.14,1.07 ± 0.14,1.13 ± 0.06,1.14 ± 0.094
PUS7 (UniProt Q96PZ0),0.992 ± 0.013,0.992 ± 0.016,0.944 ± 0.046,0.944 ± 0.029,0.907 ± 0.053,0.917 ± 0.022,0.889 ± 0.038,0.892 ± 0.059
SMARCD1 (UniProt Q96GM5),1.06 ± 0.036,1.11 ± 0.065,1.09 ± 0.089,1.18 ± 0.16,1.18 ± 0.17,1.18 ± 0.19,1.15 ± 0.18,1.16 ± 0.17
DDX21 (UniProt Q9NR30),1.11 ± 0.027,1.1 ± 0.048,1.18 ± 0.026,1.32 ± 0.019,1.56 ± 0.018,1.82 ± 0.028,2.13 ± 0.038,2.698 ± 0.024
DMAP1 (UniProt Q9NPF5),1.04 ± 0.056,1.06 ± 0.059,1.11 ± 0.079,1.17 ± 0.099,1.22 ± 0.12,1.24 ± 0.15,1.29 ± 0.2,1.26 ± 0.18
LARS (UniProt Q9P2J5),1.05 ± 0.078,1.13 ± 0.15,1.07 ± 0.18,1.17 ± 0.26,1.2 ± 0.26,1.21 ± 0.28,1.16 ± 0.24,1.09 ± 0.23
NAT10 (UniProt Q9H0A0),1.07 ± 0.065,1.04 ± 0.061,1.02 ± 0.063,1.07 ± 0.065,1.2 ± 0.079,1.31 ± 0.085,1.37 ± 0.077,1.59 ± 0.11
ATP6V1D (UniProt Q9Y5K8),1.04 ± 0.016,1.06 ± 0.03,1.04 ± 0.03,1.06 ± 0.022,1.056 ± 0.0052,1.03 ± 0.05,1.02 ± 0.045,0.992 ± 0.018
UniProt Q9H832|Q9H832-2,1.04 ± 0.06,0.987 ± 0.061,0.9687 ± 0.0042,1.12 ± 0.056,0.927 ± 0.013,0.934 ± 0.043,0.91 ± 0.034,0.963 ± 0.064
UniProt Q9H3N1,0.957 ± 0.055,0.947 ± 0.043,0.935 ± 0.04,0.871 ± 0.062,0.858 ± 0.071,0.878 ± 0.091,0.885 ± 0.053,0.859 ± 0.065
UniProt Q96LT9|Q96LT9-2,1.26 ± 0.038,1.16 ± 0.16,1.42 ± 0.12,1.49 ± 0.3,1.61 ± 0.28,1.6 ± 0.35,1.72 ± 0.51,1.8 ± 0.54
PGAM5 (UniProt Q96HS1),1.03 ± 0.034,1.09 ± 0.073,1.18 ± 0.14,1.4 ± 0.26,1.67 ± 0.38,1.79 ± 0.45,1.86 ± 0.4,1.95 ± 0.47
UniProt Q92804|Q92804-2,0.976 ± 0.03,1.048 ± 0.0095,1.18 ± 0.09,1.35 ± 0.14,1.56 ± 0.22,1.73 ± 0.28,2.08 ± 0.35,2.59 ± 0.54
CLIC4 (UniProt Q9Y696),1 ± 0.088,0.929 ± 0.063,0.966 ± 0.1,0.88 ± 0.1,0.976 ± 0.13,0.909 ± 0.1,0.973 ± 0.12,0.866 ± 0.08
UniProt Q9Y3D9|J3QLR8,1.01 ± 0.17,1.01 ± 0.19,1.61 ± 0.35,1.69 ± 0.093,1.771 ± 0.00083,1.61 ± 0.061,1.49 ± 0.28,1.73 ± 0.19
UniProt Q9Y2S2|Q9Y2S2-2,1.09 ± 0.12,0.991 ± 0.11,0.974 ± 0.12,0.971 ± 0.11,0.948 ± 0.12,0.922 ± 0.13,0.946 ± 0.15,0.912 ± 0.18
UniProt Q96RW7|Q96RW7-2,1.17 ± 0.29,1.11 ± 0.23,0.938 ± 0.16,1.06 ± 0.37,0.985 ± 0.2,0.889 ± 0.19,0.892 ± 0.13,0.924 ± 0.16
UniProt Q9ULV4|Q9ULV4-2|Q9ULV4-3,0.986 ± 0.021,1.11 ± 0.089,1.16 ± 0.088,1.26 ± 0.17,1.42 ± 0.22,1.53 ± 0.3,1.67 ± 0.33,1.74 ± 0.36
CDV3 (UniProt Q9UKY7),0.957 ± 0.072,1.05 ± 0.071,0.915 ± 0.072,0.955 ± 0.11,0.889 ± 0.093,1 ± 0.092,1.09 ± 0.083,1.11 ± 0.068
UniProt Q9NY12|Q9NY12-2,1.04 ± 0.097,1.06 ± 0.12,1.17 ± 0.2,1.34 ± 0.15,1.51 ± 0.24,1.72 ± 0.19,1.9 ± 0.27,2.35 ± 0.49
